These results are taken from PubChem BioAssay AID2069 (Sanford-Burnham Center for Chemical Genomics, 2009).

The campaign covered roughly 1,200 compounds. About 210 (18%) were called active. No stated cut-off is given here; in the data, active means inhibition above about 30%; inactive means the rest. Not all results are given here.

This assay can be described thus: HTRF signal interference by compounds, confirmation, artefact control for SUMOylation inhibitor project, biochemical, uHTS (AID 2069). The note with it: HTRF interference counterscreen, fluorescence, at 35 µM, hits give high values.
In general, inhibition refers to the drop in the measured response relative to a control, in per cent. On to `Cc1cccc(NC(=S)Nc2cccc3ccccc23)c1`, for which the inhibition is -3.85% (inactive).

As for `Cc1ccc(Cn2nnnc2CN2CCC(NC(=O)C(C)(C)C)CC2)cc1`, the inhibition was 5.15% (inactive).

Take `C=CCn1c(NS(=O)(=O)c2ccccc2)c(S(=O)(=O)c2ccc(C)cc2)c2nc3ccccc3nc21`: the inhibition is 23.6% (inactive).

For the molecule `Nc1c(C(=O)Nc2ccccc2)sc2nc(-c3ccco3)ccc12`, the inhibition is 50.1% (active).

In the case of `NC(=O)CC(NC(=O)Cc1cccc2ccccc12)c1ccc(NCCc2ccccc2F)c([N+](=O)[O-])c1` (stereo not given), the inhibition was 0.5% (inactive).

With `COc1ccc(CC2S/C(=N/N=C/c3ccccc3O)NC2=O)cc1` (stereo not given), the inhibition is 65.5% (active).

As to `Cc1ccc(NC2=CC(=O)C(=O)c3ccccc32)cc1`, the inhibition is -12.4% (inactive).

Turning to `O=C(N/N=C/c1ccc(O)cc1O)C(=O)N/N=C/c1ccc(O)cc1O`, the inhibition was 63.6% (active).

`Brc1ccc(OCCN2CCOCC2)cc1`: the inhibition was -8.15% (inactive).

As to `O=C1/C(=C/c2ccco2)Oc2c1ccc(O)c2CN1CCCCC1`, the inhibition was 37.6% (active).

On to `Cc1ccccc1NC(=O)Cn1c(O)c(N=NC(=O)c2ccccc2O)c2ccccc21`, for which the inhibition is 11.2% (inactive).

For the molecule `COc1ccc(C2=NN(C(=O)CCCC(=O)O)C(c3cn(-c4ccccc4)nc3-c3ccccc3)C2)cc1` (stereo not given), the inhibition was 4.9% (inactive).

Regarding `Cc1ccc2[nH]c3c(c2c1)CN(C(=O)CN1CCN(c2cccc(C)c2C)CC1)CC3`, the inhibition was 12.8% (inactive).

For the molecule `O=C(/C=C/c1cccs1)Nc1scc(-c2ccccc2)c1C(=O)O`, the inhibition was 26.6% (inactive).

Regarding `COc1cc(/C=C2\C(=O)N(c3ccccc3)N=C2C)ccc1Oc1ccc([N+](=O)[O-])cc1[N+](=O)[O-]`, the inhibition was 1.25% (inactive).

Take `O=C1Nc2ccc(C(F)(F)F)cc2N2CCCC12` (stereo not given): the inhibition was 5.75% (inactive).

Take `NN1C(=O)/C(=C\c2ccco2)SC1=S`: the inhibition is 4.75% (inactive).

In the case of `COc1ccc(N=C2NC(=O)/C(=C\c3ccco3)S2)cc1`, the inhibition is 4.75% (inactive).

`Cc1cccn2c(=O)c3cc(S(=O)(=O)c4ccccc4)c(=N)n(Cc4ccco4)c3nc12`: the inhibition was 5.25% (inactive).

On to `Cc1ccccc1NC(=O)c1ccc(N/N=C/c2ccccc2O)c([N+](=O)[O-])c1`, for which the inhibition is 24.7% (inactive).

`COc1cc(/C=C2/C(=O)N(c3ccccc3)N=C2C)ccc1OS(=O)(=O)c1ccccc1`: the inhibition was -23.2% (inactive).

As for `CCOc1ccccc1Oc1c(C)oc2c(CN3CCN(C)CC3)c(O)ccc2c1=O`, the inhibition is 40.3% (active).

Take `Oc1ccc(C=Nc2cccc3ccccc23)c(O)c1`: the inhibition is 0.55% (inactive).

Take `CCOC(=O)COc1nc(-c2ccco2)cc(-c2ccco2)c1C#N`: the inhibition was 22.2% (inactive).

In the case of `COc1ccc(OC)c(/C=N/NC(=O)CCc2ccc(O)c(O)c2)c1`, the inhibition was 17.9% (inactive).

`O=C(c1csc(Nc2cccc3ccccc23)n1)N1CCCC1`: the inhibition is 23.1% (inactive).

With `COc1ccc(S(=O)(=O)C(C#N)c2nc3ccccc3nc2N2CCCC(C)C2)cc1` (stereo not given), the inhibition is 13.2% (inactive).

With `CCN1C(=O)c2cccc3c(N)ccc1c23`, the inhibition was -24.4% (inactive).

In the case of `CCOC(=O)C1=C(C)NC(=O)CC1c1cc2c(cc1[N+](=O)[O-])OCO2` (stereo not given), the inhibition was -4.35% (inactive).

Take `N#Cc1ccsc1NC(=O)CN1CCN(c2ccc(O)cc2)CC1`: the inhibition is 14.3% (inactive).

Consider `CCOc1cc(CNc2ccc(N3CCN(C(C)=O)CC3)cc2)cc(Br)c1OC`, for which the inhibition is -8.4% (inactive).

As to `CCOC(=O)Cn1c(=NC(=O)c2sc3ccccc3c2Cl)sc2cc(S(N)(=O)=O)ccc21`, the inhibition was 8.1% (inactive).

In the case of `Cc1[nH][nH]c(=O)c1C(c1ccc(-c2ccc(C(=O)O)cc2)o1)c1c(C)[nH][nH]c1=O`, the inhibition was 0.5% (inactive).

With `O=C(Nc1ccc(Br)cc1)c1ccc(N2C(=O)C3CC=C(Cl)CC3C2=O)cc1` (stereo not given), the inhibition was -0.95% (inactive).

Turning to `Cc1ccc(C(=O)c2c3ccc(N)cc3nn2CCC(N)=O)cc1`, the inhibition was 14.2% (inactive).

With `O=C(O)/C=C/c1cn(-c2ccccc2)nc1-c1cc2ccccc2o1`, the inhibition was 41.2% (active).

`Cc1c(N2C(=O)c3ccc4c5c(ccc(c35)C2=O)CC4)c(=O)n(-c2ccccc2)n1C`: the inhibition was 39.8% (active).

On to `C[n+]1cccc2cccc([O-])c21`, for which the inhibition was 5.4% (inactive).

`CCOc1ccc(C2C=C(c3ccccc3)Nc3ncnn32)cc1` (stereo not given): the inhibition is 50.8% (active).

Consider `C=CCOc1c(Cl)cc(CNc2ccc3[nH]c(=O)[nH]c3c2)cc1OC`, for which the inhibition is -12.6% (inactive).

Take `O=C(COc1ccc(Cl)cc1)Nc1nnc(-c2ccc3c(c2)CCCC3)o1`: the inhibition was -7.05% (inactive).

Take `O=C(Nc1nccs1)c1cc(-c2ccco2)nc2ccccc12`: the inhibition is 22.2% (inactive).

Take `Nc1ccc2nn(-c3ccccc3)nc2c1`: the inhibition was 66% (active).

Regarding `O=C(O)c1cccc(N2C(=O)/C(=C/c3ccc(SCc4ccc(Cl)cc4)o3)SC2=S)c1`, the inhibition is 14.9% (inactive).

Turning to `Cc1ccc(-n2c(-c3cc(-c4ccco4)[nH]n3)n[nH]c2=S)c(Br)c1`, the inhibition was 16.4% (inactive).

For the molecule `O=C(NCCc1csc(-c2ccccc2)n1)c1c(F)cccc1Cl`, the inhibition was -9.35% (inactive).

Consider `COC(=O)c1ccccc1NC1=C/C(=N\S(=O)(=O)c2cccs2)c2ccccc2C1=O`, for which the inhibition was 1.7% (inactive).

For the molecule `O=C(/C=C/c1ccco1)NC(=S)Nc1cc(-c2nc3ccccc3s2)ccc1Cl`, the inhibition was 3.15% (inactive).

Take `COCCNC(=O)CCC1CCN(Cc2ccc(-c3ccccc3)cc2)CC1`: the inhibition was 65.5% (active).

In the case of `COCCCn1c(C(=O)N2CCOCC2)cc2c(=O)n3ccccc3nc21`, the inhibition was 52.1% (active).

Regarding `O=C(c1cccn2c(=O)c3cc(Cl)ccc3nc12)N1CCOCC1`, the inhibition was 44.6% (active).

In the case of `COc1ccc(-c2csc(NC(=S)NC(=O)/C=C/c3ccco3)n2)cc1OC`, the inhibition was 10.6% (inactive).

In the case of `C=C(C)[C@@H]1CC[C@]2(C(=O)O)CC[C@]3(C)[C@H](CC[C@@H]4[C@@]5(C)CC[C@H](O)C(C)(C)[C@@H]5CC[C@]43C)[C@@H]12`, the inhibition was 5.35% (inactive).

On to `Cc1nn(-c2ccccc2)c2sc(C(=O)NNC(=O)COc3ccccc3)cc12`, for which the inhibition is 10.2% (inactive).

On to `O=C(CNc1cccc2ccccc12)N/N=C/c1ccc([N+](=O)[O-])cc1`, for which the inhibition is -4% (inactive).

On to `CC(C)CC(=O)Nc1ccc2oc(-c3cccnc3)nc2c1`, for which the inhibition was 42.5% (active).

On to `CC(C)(C)c1cc(=O)n(-c2ccccc2)[nH]1`, for which the inhibition was -0.65% (inactive).

For the molecule `COc1ccc(C(N)c2nccc3cc(OC)c(OC)cc23)cc1OC` (stereo not given), the inhibition was -2.9% (inactive).

On to `CCC(=O)N1CCc2cc(S(=O)(=O)NC(C(=O)NCc3ccc(C)cc3)C(C)C)ccc21` (stereo not given), for which the inhibition was -2.25% (inactive).

As to `COc1ccccc1NC(=O)c1sc2ncn(CC(=O)Nc3ccccc3)c(=O)c2c1C`, the inhibition is 4.35% (inactive).

Consider `CCOC(=O)N1CCN(C2=C(NS(=O)(=O)c3ccc(NC(C)=O)cc3)C(=O)c3ccccc3C2=O)CC1`, for which the inhibition is -27.3% (inactive).

Regarding `Nc1c(C(=O)Nc2ccc(F)cc2)sc2nc(-c3ccco3)ccc12`, the inhibition was 47% (active).

With `CCc1cccc(NC(=S)Nc2cccc3ccccc23)c1`, the inhibition was 2.95% (inactive).

In the case of `N=c1c(S(=O)(=O)c2ccc(Br)cc2)cc2c(=O)n3ccccc3nc2n1Cc1ccco1`, the inhibition was -13.2% (inactive).

With `CC(=O)OCCNc1cc(SCc2ccco2)c2nonc2c1[N+](=O)[O-]`, the inhibition was -1.55% (inactive).

Regarding `COc1ccc(/C=C2/C(=O)N(c3ccccc3)N=C2C)cc1OC`, the inhibition was -0.35% (inactive).

Regarding `CCN(CC)CCOC(=O)c1ccc(N/C=C(/C#N)c2nc(-c3ccc(OC)c(OC)c3)cs2)cc1`, the inhibition is 6.75% (inactive).

`Cc1cc(C)n(Cc2ccc(C(=O)N/N=C/c3ccc(-c4ccc([N+](=O)[O-])cc4)o3)o2)n1`: the inhibition was 6.7% (inactive).

As for `COc1ccc(/C=C2/SC(=S)N(c3ccc(S(=O)(=O)Nc4nccs4)cc3)C2=O)cc1`, the inhibition was -18% (inactive).

In the case of `Cc1ccc(Cn2cccc(NS(C)(=O)=O)c2=O)cc1`, the inhibition is -3.15% (inactive).

With `OCCNC(=S)Nc1ccc2nsnc2c1`, the inhibition is 10.1% (inactive).

As to `Oc1ccc(N=Cc2c(O)ccc3ccccc23)cc1`, the inhibition is 10.2% (inactive).

For `NNc1nc2c(Cl)ccc(Cl)c2s1`, the inhibition was -0.55% (inactive).

On to `COc1ccccc1C1Nc2cccc3cccc(c23)N1`, for which the inhibition is -18.4% (inactive).

For the molecule `Oc1ccc(/C=N/Nc2cc(N3CCCC3)nc(N3CCCC3)n2)cc1`, the inhibition is 6.25% (inactive).

In the case of `O=[N+]([O-])c1c(NCCCO)cc(Sc2nc3ccccc3s2)c2nonc12`, the inhibition was 3.25% (inactive).

As to `COc1ccccc1NC(=O)Nc1ccnn1Cc1cccs1`, the inhibition was 63.1% (active).

`COc1ccccc1Oc1c(C)oc2c(CN3CCN(C)CC3)c(O)ccc2c1=O`: the inhibition is 30.4% (active).

Take `NC1=NC(c2ccc(Cl)cc2)N(c2ccc(S(N)(=O)=O)cc2)C(N)=N1` (stereo not given): the inhibition was 6.2% (inactive).

As for `Oc1ccccc1N=Cc1c(O)ccc2ccccc12`, the inhibition was -5.9% (inactive).

With `COc1ccc2nc(NC(=O)CCc3ccc(OC)c(OC)c3)sc2c1`, the inhibition is 10.8% (inactive).

Turning to `CN1CCc2cc3c(c4c2[C@H]1[C@H](O)c1ccccc1-4)OCO3`, the inhibition was 1.95% (inactive).

Take `CC1=NN(c2ccc(Cl)cc2)C(=O)C1C(c1cccc(O)c1)c1c(C)[nH]n(-c2ccc(Cl)cc2)c1=O` (stereo not given): the inhibition was -23.6% (inactive).

With `CCCCn1c(=O)[nH]c2nc3cc(N)ccc3nc2c1=O`, the inhibition was 43.9% (active).

Turning to `O=C(N/N=C/c1ccc(N2CCOCC2)cc1)c1ccccc1NS(=O)(=O)c1cccs1`, the inhibition is 24.1% (inactive).

As to `CCC(=O)OCCNc1cc(Sc2nc3ccccc3s2)c2nonc2c1[N+](=O)[O-]`, the inhibition was 1.05% (inactive).

As to `CC(C)N(C(=O)Nc1ccc2nccnc2c1)C(C)C`, the inhibition is 31.1% (active).

Regarding `COc1ccccc1/C=C/C=c1\sc2nc(=O)c(Cc3ccccc3)nn2c1=O`, the inhibition was 0.1% (inactive).

As for `O=C(NC(=S)Nc1c(Cl)ccc2nsnc12)c1ccco1`, the inhibition is -7.55% (inactive).

Regarding `CCOC(=O)N1CCN(C2=C(NS(=O)(=O)c3ccc(C)cc3)C(=O)c3ccccc3C2=O)CC1`, the inhibition was -12.7% (inactive).

As for `Cc1ccc(N=C2NC(=O)/C(=C\c3ccco3)S2)cc1`, the inhibition was -0.45% (inactive).

On to `CC(=O)Nc1ccc(-c2nc3ccc(NC(C)=O)cc3o2)cc1`, for which the inhibition was 40.8% (active).

Take `CC(=O)Nc1cccc(NC(=S)Nc2cccc3ccccc23)c1`: the inhibition is -2.65% (inactive).

Consider `CCC(C)(C)C1CCc2c(sc(NC(=O)c3ccccc3C(=O)O)c2C#N)C1` (stereo not given), for which the inhibition is 7.6% (inactive).

As for `Cc1cccc2nc(-c3ccco3)c(Nc3ccc4c(c3)OCO4)n12`, the inhibition was -6.85% (inactive).
